From ChEMBL document CHEMBL4513216, “Probing the Open Global Health Chemical Diversity Library for Multistage-Active Starting Points for Next-Generation Antimalarials” (ACS Infect Dis, 2020)
The whole screen tested about 69,000 compounds, of which about 8,600 (12%) showed an effect of 50% or more. This excerpt belongs to a sample that is enriched for strong results.

System: Plasmodium berghei
Test: Screen against P. berghei liver stage (PbLuc), transformed with Luciferase, at 10uM
Assay type: functional, HepG2
Conditions: tested at 10 uM

Question: `CCO[C@H]1CN(C)C[C@@H]1NC(=O)c1cc(C)nc2ccc(C)cc12` was tested. Which INHIBITION did it give?
Answer: 28.4%

Question: `COc1ccc(-n2ccc(C(=O)NCCN3CCCCC3C)n2)cc1` (stereo not given) was tested. Which INHIBITION did it give?
Answer: 44.8%

Question: For `Cc1cc(CN2CCN(C(=O)NCc3c(C)noc3C)CC2)on1`, which INHIBITION is on record?
Answer: 44.3%

Question: For `c1cncc(CN(Cc2ccc(-n3ccnc3)cc2)CC2CCCO2)c1` (stereo not given), which INHIBITION is on record?
Answer: 23.2%

Question: `Cc1ccc(C(N)c2cccc(S(C)(=O)=O)c2)cc1` (stereo not given) was tested. Which INHIBITION did it give?
Answer: 38.7%

Question: How did the INHIBITION turn out when `CCc1nnc2n1CC(CNCc1nc(C)c(C)o1)CC2` (stereo not given) was run?
Answer: -8.22%

Question: `Cc1nc(CNC2CCc3nc(C(C)C)nn3C2)oc1C` (stereo not given) was tested. Which INHIBITION did it give?
Answer: 75.2%

Question: How did the INHIBITION turn out when `O=C(CC1CC1)N1CCC2(CC1)CN(c1ncc(F)cn1)CCO2` was run?
Answer: 35.7%

Question: `Cn1ncc2c(N3CCCC(C)(O)C3)nc(-c3cccnc3)nc21` (stereo not given) was tested. Which INHIBITION did it give?
Answer: 23.5%

Question: `O=C(NCc1cc(F)cc(Br)c1)C1(O)CCSCC1` was tested. Which INHIBITION did it give?
Answer: -26.2%

Question: With `Cc1noc(COCC(=O)Nc2cc(C)c(Br)cn2)n1` as the compound, how does the INHIBITION read?
Answer: -21.8%

Question: How did the INHIBITION turn out when `Cn1ccc(C(=O)N2CCN(Cc3ccccc3F)CC2)cc1=O` was run?
Answer: -57%

Question: How did the INHIBITION turn out when `COCCN1CC[C@H](O)[C@@H]1Cc1ccccc1` was run?
Answer: 0.79%

Question: For `CC(NC(=O)N1CCC[C@H]1CO)c1noc(-c2ccccc2)n1` (stereo not given in full), which INHIBITION is on record?
Answer: 8.38%

Question: Which INHIBITION does the source give for `COc1cc(C(=O)N2CCC3(CC2)Nc2ccccc2NC3=O)ccn1` here?
Answer: 52.1%

Question: For `CN(CCC#N)C(=O)CN(C1CC1)C1CCc2ccccc21` (stereo not given), which INHIBITION is on record?
Answer: -4.15%

Question: `c1coc(CN2CCO[C@H]3[C@H](OCC4CC4)CC[C@@H]32)c1` was tested. Which INHIBITION did it give?
Answer: -2.27%

Question: With `Cc1cccc(-c2noc([C@@H]3C[C@@H](O)CN3CC3CCCCC3)n2)c1` as the compound, how does the INHIBITION read?
Answer: -27.5%

Question: Which INHIBITION does the source give for `Cc1cccc(NC(C)C(=O)Nc2nccs2)c1` (stereo not given) here?
Answer: 79.8%

Question: With `NC(=O)C1CN(Cc2c(O)ccc3oc4c(c23)CCCC4)CCO1` (stereo not given) as the compound, how does the INHIBITION read?
Answer: -66.7%

Question: `Cc1cccc(N2CCN(c3ccn4c(=O)[nH]nc4n3)CC2)c1C` was tested. Which INHIBITION did it give?
Answer: 65.8%

Question: `CN(Cc1ccncn1)C(=O)C1(Oc2ccc(Cl)cc2)CCNCC1` was tested. Which INHIBITION did it give?
Answer: 53.3%

Question: How did the INHIBITION turn out when `CCn1nc(C)c2nc(C(C)C)nc(NCCCO)c21` was run?
Answer: -9.48%

Question: For `CC(C)CCC(=O)N1CC[C@@H]2[C@H](CC1)N(S(C)(=O)=O)CCS2(=O)=O`, which INHIBITION is on record?
Answer: -31.9%

Question: With `Cc1noc([C@@]23CCO[C@@H]2CCN(C(=O)c2ccsc2)C3)n1` as the compound, how does the INHIBITION read?
Answer: -15.3%

Question: Which INHIBITION does the source give for `C=C(C)CN1CCN(Cc2nccn2C)C(C)C1` (stereo not given) here?
Answer: 42.45%

Question: How did the INHIBITION turn out when `CS(=O)(=O)c1ccc(-c2nc(C(=O)N3CCCC3)n3ccccc23)cc1` was run?
Answer: -42.9%

Question: For `CCOC(=O)N1C[C@@H]2CC[C@H]1CN(Cc1ccccc1)C2`, which INHIBITION is on record?
Answer: 12.8%

Question: How did the INHIBITION turn out when `CC(=O)c1ccc(C(=O)NCCCOC(C)c2ccccc2)s1` (stereo not given) was run?
Answer: 29.2%

Question: Which INHIBITION does the source give for `Cc1cccc(OCCC(=O)NC(C)c2nnc3n2CCC3)c1` (stereo not given) here?
Answer: 26.4%

Question: Which INHIBITION does the source give for `CCN1C[C@H]2[C@@H](C1)N(c1ncc(F)cn1)CC[C@H]2OC` here?
Answer: 84.5%

Question: For `Cc1nn(C)c(C)c1C1COCCN1C(=O)c1cc(F)ccc1F` (stereo not given), which INHIBITION is on record?
Answer: -2.19%

Question: How did the INHIBITION turn out when `Fc1ccc(CN2CCCC3(CCN(Cc4ncc[nH]4)C3)C2)cc1F` (stereo not given) was run?
Answer: 26%

Question: How did the INHIBITION turn out when `COc1ccc(-n2nnnc2C2(NCc3ccco3)CCCCC2)cc1` was run?
Answer: 24.2%

Question: Which INHIBITION does the source give for `O=C(CCn1cccn1)NCCOc1cccc(Cl)c1` here?
Answer: 54.4%

Question: `CS(=O)(=O)N1CCN(c2cc(-n3cccc3)ncn2)CC1` was tested. Which INHIBITION did it give?
Answer: 38.3%

Question: `CC(C)c1nc(CS(=O)(=O)Cc2noc(C3CC3)n2)cs1` was tested. Which INHIBITION did it give?
Answer: 47.6%

Question: Which INHIBITION does the source give for `COc1cc(C)ccc1OCc1nc(C(=O)N2CCCC2)co1` here?
Answer: 37.8%

Question: `O=C1CCCCCN1Cc1nc(C2(c3ccc(F)cc3)CCOC2)no1` (stereo not given) was tested. Which INHIBITION did it give?
Answer: -26.8%

Question: For `COCC(=O)N1CCC(c2cc(C(F)(F)F)c3c(C)noc3n2)CC1`, which INHIBITION is on record?
Answer: 9.93%

Question: With `Cc1nc(C)n(C2CCCN(C(=O)c3csc(C(C)C)n3)C2)n1` (stereo not given) as the compound, how does the INHIBITION read?
Answer: 40.3%

Question: With `CC(C)C(NC(=O)Nc1ccc(F)cc1)C(=O)N(C)C` (stereo not given) as the compound, how does the INHIBITION read?
Answer: 18.7%

Question: Which INHIBITION does the source give for `COCCN(CCOC)c1ncc(C#N)cc1Cl` here?
Answer: -2.39%

Question: `COc1cccc(CNCc2c(C(C)C)nn(C)c2N(C)C)c1OC` was tested. Which INHIBITION did it give?
Answer: -7.84%

Question: With `CC(c1ccco1)N(C(=O)c1cccc(C#N)c1)C1CC1` (stereo not given) as the compound, how does the INHIBITION read?
Answer: -11%

Question: How did the INHIBITION turn out when `CCn1cc(CN2CCCN(C(=O)c3ccccc3C)CC2)cn1` was run?
Answer: -57.4%

Question: For `CCC(CC)C(=O)NCc1c(C)nn(C)c1N1CCCN(C)CC1`, which INHIBITION is on record?
Answer: 24.6%

Question: For `CC(=O)NC1CCN(C(=O)Nc2cccc(SC(F)F)c2)CC1`, which INHIBITION is on record?
Answer: 27.9%

Question: `Cc1cc(CN2CC[C@H]3C[C@@H](c4nc(C5CC5)cs4)O[C@@H]3C2)no1` was tested. Which INHIBITION did it give?
Answer: 68.4%

Question: For `CCc1nc(CN(C)C2CCN(CCc3cccs3)C2)no1` (stereo not given), which INHIBITION is on record?
Answer: -79.1%

Question: How did the INHIBITION turn out when `Cc1ncccc1NC(=O)[C@H]1C[C@@H]2CCN(Cc3ccsc3)C[C@H]2O1` was run?
Answer: 75.4%

Question: For `Cc1ccccc1C1CCCN1Cc1nc2c(cnn2C)c(=O)[nH]1` (stereo not given), which INHIBITION is on record?
Answer: -52.5%

Question: How did the INHIBITION turn out when `COc1c(CNCCNC(=O)c2cccs2)c(C)nn1C` was run?
Answer: -79.3%

Question: How did the INHIBITION turn out when `CC(C)CNC(=O)c1cc(C2CC2)nc2c1c(C1CCCN1)nn2C` (stereo not given) was run?
Answer: 30%

Question: Which INHIBITION does the source give for `O=C(NCc1ccccc1Cn1cncn1)C1CCCCC1` here?
Answer: 30.6%
